PubChem BioAssay (EPA / NIEHS)
Several values for one entry are separate records, joined by “and”; a condition that tells them apart may be missing. Equal values may be shown once. Records with an inconclusive call do not appear. Where a structure was tested more than once in an assay, its records may differ in their call. Activity calls are given as the source filed them. Rule for the calls, unless noted: active = hit-call score of the fitted dose curve at least 0.9, where 1 is the maximum; inactive = score below 0.9.

Key:
[1] = ATG_NFI_CIS: Attagene CIS-FACTORIAL HepG2 Assay for human Nuclear Factor I (NFI) (AID 2282989); settings: HepG2 cis-regulatory reporter, NFI response element transcription; actives raise or lower the signal
Summary of the method: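 Read-out: reporter mRNA via RT-PCR plus capillary electrophoresis with fluorescence detection. Transiently transfected HepG2 (endogenous TF activity on cis promoters), 24 h compound exposure; gain or loss of signal fitted against DMSO.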

[2] = biological target: Myc proto-oncogene protein (Homo sapiens) (UniProt P01106); assay: ATG_Myc_CIS: Attagene CIS-FACTORIAL HepG2 Assay for human Myelocytomatosis (Myc) Proto-Oncogene Transcription Factor (AID 2282990); settings: HepG2, Attagene cis-reporter transcription factor activity; actives raise or lower the signal
Summary of the method: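 Multiplexed cis-reporter transcription in HepG2 cells after 24 h chemical treatment. Reporter mRNA measured by RT-PCR and capillary electrophoresis fluorescence; activity fitted bidirectionally against DMSO control.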

[3] = ATG_NF_kB_CIS: Attagene CIS-FACTORIAL HepG2 Assay for human Nuclear Factor Kappa B (NF-kB) (AID 2282991); settings: HepG2 Attagene cis-factorial NF-kB reporter mRNA; actives raise or lower the signal
Summary of the method: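 Multiplexed cis-reporter assay in transiently transfected HepG2. 24 h treatment; RNA isolated, RT-PCR, labelled fragments resolved by CE. DMSO baseline.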

[4] = ATG_NRF2_ARE_CIS: Attagene CIS-FACTORIAL HepG2 Assay for human Nuclear Factor Erythroid 2 Related Factor 2 (NFR2) response to Antioxidant Response Elements (ARE) (AID 2282992); settings: HepG2 Attagene ARE/NRF2 reporter, transcription factor activity; actives raise or lower the signal
Summary of the method: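 Endogenous transcription factor activity read out as reporter transcript levels (RT-PCR plus capillary electrophoresis, fluorescence) in transiently transfected HepG2 cells. Measured at 24 h after dosing; gain or loss of signal fitted versus DMSO.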

[5] = ATG_Oct_MLP_CIS: Attagene CIS-FACTORIAL HepG2 Assay for human Octamer-Binding Transcription Factor (Oct) (AID 2282993); settings: HepG2 Attagene cis-factorial Oct reporter, mRNA; actives raise or lower the signal
Summary of the method: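 Read-out: reporter mRNA via RT-PCR plus capillary electrophoresis of 6-FAM-labelled fragments. Transiently transfected HepG2, 24 h exposure, endogenous TF activity on cis elements. Gain or loss of signal fitted relative to DMSO.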

[6] = biological target: Cellular tumor antigen p53 (Homo sapiens) (UniProt P04637); assay: ATG_p53_CIS: Attagene CIS-FACTORIAL HepG2 Assay for human p53 Transcription Factor (AID 2282994); settings: HepG2 p53 cis-element reporter, Attagene mRNA; actives raise or lower the signal
Summary of the method: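 Endogenous p53 activity read in transiently transfected HepG2 from a cis-element-driven reporter transcript after 24 h exposure. RNA reverse-transcribed, PCR-amplified, fluorescently labelled and sized by capillary electrophoresis; gain or loss fitted against DMSO baseline.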

[7] = BSK_3C_TissueFactor: BioMAP Diversity Plus: 3C Assay for Tissue Factor Biomarker Activity (AID 2282997); settings: BioMAP 3C HUVEC, tissue factor biomarker readout; actives raise or lower the signal
Summary of the method: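 Tissue Factor measured by ELISA, 24 h after treatment of primary HUVEC in the BioMAP 3C setting.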

[8] = BSK_3C_uPAR: BioMAP Diversity Plus: 3C Assay for Urokinase-type plasminogen activator receptor (uPAR) Biomarker Activity (AID 2282998); settings: BioMAP 3C HUVEC, uPAR biomarker ELISA; actives raise or lower the signal
Summary of the method: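 HUVEC primary cells; 24 h post-dose; uPAR by ELISA; gain or loss of signal fitted bidirectionally vs DMSO baseline.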

[9] = BSK_3C_VCAM1: BioMAP Diversity Plus: 3C Assay for Vascular cell adhesion molecule 1 (VCAM1) Biomarker Activity (AID 2282999); settings: BioMAP 3C HUVEC, VCAM1 ELISA, cytokine-stimulated; actives raise or lower the signal
Summary of the method: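 Vascular primary endothelium (human umbilical vein) was exposed to chemicals and assayed 24 h later. VCAM-1 levels came from ELISA, with DMSO serving as baseline for bidirectional fitting.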

[10] = BSK_4H_Eotaxin3: BioMAP Diversity Plus: 4H Assay for Eotaxin 3 Biomarker Activity (AID 2283000); settings: primary human endothelial cells (HUVEC); actives raise or lower the signal
Summary of the method: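 Eotaxin-3 (CCL26) levels were measured by ELISA in HUVEC primary cultures 24 h post-dosing. Gain or loss of signal was fitted in both directions, with DMSO serving as baseline and negative control.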

[11] = biological target: human Peroxisome Proliferator-activated Receptor alpha (PPARa), PPARA (gene 5465) (UniProt Q07869); assay: ATG_PPARa_TRANS: Attagene TRANS-FACTORIAL HepG2 Assay for human Peroxisome Proliferator-activated Receptor alpha (PPARa) (AID 2283001; active = hit-call score of the fitted dose curve at least 0.9, where 1 is the maximum)
Summary of the method: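 Exposure: 24 h, transiently transfected HepG2 cells. Endpoint: GAL4-UAS reporter mRNA, RT-PCR with capillary electrophoresis fluorescence. Baseline: DMSO; increases fitted.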

[12] = biological target: human Peroxisome Proliferator-activated Receptor delta (PPARd), PPARD (gene 5467) (UniProt Q03181); assay: ATG_PPARd_TRANS: Attagene TRANS-FACTORIAL HepG2 Assay for human Peroxisome Proliferator-activated Receptor delta (PPARd) (AID 2283002; active = hit-call score of the fitted dose curve at least 0.9, where 1 is the maximum)
Summary of the method: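 Multiplexed trans-activation format: HepG2 liver cells expressing exogenous NR-Gal4 chimeras and GAL4-UAS reporters were exposed for 24 h. Reporter mRNA was detected by RT-PCR with capillary electrophoresis fluorescence; activity fitted as gain of signal relative to DMSO.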

[13] = read-out: Intercellular Adhesion Molecule 1 (ICAM1), ICAM1 (gene 3383); assay: BSK_3C_ICAM1: BioMAP Diversity Plus: 3C Assay for Intercellular Adhesion Molecule 1 (ICAM1) Biomarker Activity (AID 2283003); settings: primary human endothelial cells (HUVEC); actives raise or lower the signal
Summary of the method: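 ELISA read-out of ICAM-1; HUVEC (primary human), 3C system, 24 h post-dosing; bidirectional fit vs DMSO baseline.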

[14] = biological target: human Retinoic Acid Receptor beta (RARb), RARB (gene 5915) (UniProt P10826); assay: ATG_RARb_TRANS: Attagene TRANS-FACTORIAL HepG2 Assay for human Retinoic Acid Receptor beta (AID 2283004; active = hit-call score of the fitted dose curve at least 0.9, where 1 is the maximum)
Summary of the method: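 HepG2 cells were transiently transfected with GAL4-UAS reporter units that report activity of exogenous chimeric NR-Gal4 proteins, then exposed to compound for 24 h. Reporter mRNA was quantified by RT-PCR with capillary electrophoresis fluorescence, as gain of signal over DMSO.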

[15] = BSK_3C_Proliferation: Cell Proliferation Assessment in the BioMAP Diversity Plus: 3C Assay (AID 2283006); settings: primary human endothelial cells (HUVEC);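 for AC50: potency may reflect either rise or fall in cell number versus DMSO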
Summary of the method: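 HUVEC, sub-confluent; 48 h chemical exposure; 10% TCA fix, 0.1% SRB stain, A560 total protein. Gain or loss of signal fitted both directions vs DMSO control.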

[16] = biological target: Peroxisome proliferator-activated receptor gamma (Homo sapiens) (UniProt P37231); assay: ATG_PPARg_TRANS: Attagene TRANS-FACTORIAL HepG2 Assay for human Peroxisome Proliferator-activated Receptor-gamma (PPARg) (AID 2283007; active = hit-call score of the fitted dose curve at least 0.9, where 1 is the maximum)
Summary of the method: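 Human hepatoma HepG2, transient MRTU transfection, 24 h treatment. mRNA reporter signal by RT-PCR plus capillary electrophoresis, fluorescence detection; fitted for increase over DMSO negative control.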

[17] = biological target: Nuclear receptor subfamily 1 group I member 2 (Homo sapiens) (UniProt O75469); assay: ATG_PXR_TRANS: Attagene TRANS-FACTORIAL HepG2 Assay for human Pregnane X Receptor (PXR) (AID 2283008; active = hit-call score of the fitted dose curve at least 0.9, where 1 is the maximum)
Summary of the method: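 Transactivation by exogenous PXR–GAL4 fusion measured as reporter transcript induction after 24 h compound treatment of transfected human HepG2 cells. Read-out via RT-PCR and capillary electrophoresis of labelled fragments, fitted upward relative to DMSO.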

[18] = biological target: human Retinoic Acid Receptor gamma (RARg), RARG (gene 5916) (UniProt P13631); assay: ATG_RARg_TRANS: Attagene TRANS-FACTORIAL HepG2 Assay for human Retinoic Acid Receptor gamma (RARg) (AID 2283009; active = hit-call score of the fitted dose curve at least 0.9, where 1 is the maximum)
Summary of the method: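 Readout: reporter transcript levels via RT-PCR, 6-FAM primer-extension labelling, HpaI digestion and capillary electrophoresis. Cells: HepG2 carrying transfected RARg-GAL4 chimera plus UAS reporter set. Dosing 24 h; DMSO negative control.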

[19] = biological target: human RAR-related Orphan Receptor gamma (RORg), RORC (gene 6097) (UniProt P51449); assay: ATG_RORg_TRANS: Attagene TRANS-FACTORIAL HepG2 Assay for human RAR-related Orphan Receptor gamma (RORg) (AID 2283011; active = hit-call score of the fitted dose curve at least 0.9, where 1 is the maximum;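 for AC50: potency for induction of reporter transcripts above DMSO so activators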)
Summary of the method: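 HepG2 cells transiently transfected with GAL4-UAS reporter units and chimeric RORg-Gal4 construct; after 24 h chemical exposure, reporter mRNA measured by RT-PCR with fluorescent capillary electrophoresis, gain of signal fitted against DMSO.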

[20] = biological target: Retinoic acid receptor RXR-alpha (Homo sapiens) (UniProt P19793); assay: ATG_RXRa_TRANS: Attagene TRANS-FACTORIAL HepG2 Assay for human Retinoid X Receptor alpha (RXRa) (AID 2283012; active = hit-call score of the fitted dose curve at least 0.9, where 1 is the maximum)
Summary of the method: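 Read-out: fluorescent reporter-transcript fragments quantified by capillary electrophoresis after RT-PCR. Transiently transfected HepG2 cells carrying GAL4-UAS reporters and NR-GAL4 chimeras were exposed to chemical for 24 h; activity scored as increase over DMSO.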

Measured: AC50

Chain of human Peroxisome Proliferator-activated Receptor alpha (PPARa), PPARA (gene 5465) (Q07869 whole entry, looked up, the tested form may be a part): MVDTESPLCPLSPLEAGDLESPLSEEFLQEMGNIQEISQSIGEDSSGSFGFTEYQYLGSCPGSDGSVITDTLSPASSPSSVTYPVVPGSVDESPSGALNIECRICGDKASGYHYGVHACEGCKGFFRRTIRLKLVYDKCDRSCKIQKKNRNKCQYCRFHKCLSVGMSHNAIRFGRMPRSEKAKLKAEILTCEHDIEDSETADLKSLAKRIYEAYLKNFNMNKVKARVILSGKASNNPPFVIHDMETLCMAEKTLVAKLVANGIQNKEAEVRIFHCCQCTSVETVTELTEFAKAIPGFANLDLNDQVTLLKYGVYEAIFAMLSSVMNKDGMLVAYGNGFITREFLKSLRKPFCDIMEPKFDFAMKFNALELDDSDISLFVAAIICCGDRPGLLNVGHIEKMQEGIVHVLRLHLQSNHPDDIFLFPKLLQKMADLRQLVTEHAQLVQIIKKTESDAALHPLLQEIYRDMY
Chain of Myc proto-oncogene protein (Homo sapiens) (P01106 whole entry, looked up): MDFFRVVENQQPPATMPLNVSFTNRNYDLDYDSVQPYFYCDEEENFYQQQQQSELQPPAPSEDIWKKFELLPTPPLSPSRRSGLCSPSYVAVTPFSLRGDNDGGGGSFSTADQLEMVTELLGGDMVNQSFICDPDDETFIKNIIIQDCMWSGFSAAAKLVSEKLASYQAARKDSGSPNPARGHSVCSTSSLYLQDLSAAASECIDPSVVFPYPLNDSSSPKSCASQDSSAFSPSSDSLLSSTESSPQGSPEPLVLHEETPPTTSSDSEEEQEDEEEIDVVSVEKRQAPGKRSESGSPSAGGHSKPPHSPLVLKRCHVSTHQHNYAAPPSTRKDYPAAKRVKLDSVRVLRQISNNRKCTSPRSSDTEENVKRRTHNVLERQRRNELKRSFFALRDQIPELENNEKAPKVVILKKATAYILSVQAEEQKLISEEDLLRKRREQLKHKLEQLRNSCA
Chain of human Retinoic Acid Receptor beta (RARb), RARB (gene 5915) (P10826 whole entry, looked up, the tested form may be a part): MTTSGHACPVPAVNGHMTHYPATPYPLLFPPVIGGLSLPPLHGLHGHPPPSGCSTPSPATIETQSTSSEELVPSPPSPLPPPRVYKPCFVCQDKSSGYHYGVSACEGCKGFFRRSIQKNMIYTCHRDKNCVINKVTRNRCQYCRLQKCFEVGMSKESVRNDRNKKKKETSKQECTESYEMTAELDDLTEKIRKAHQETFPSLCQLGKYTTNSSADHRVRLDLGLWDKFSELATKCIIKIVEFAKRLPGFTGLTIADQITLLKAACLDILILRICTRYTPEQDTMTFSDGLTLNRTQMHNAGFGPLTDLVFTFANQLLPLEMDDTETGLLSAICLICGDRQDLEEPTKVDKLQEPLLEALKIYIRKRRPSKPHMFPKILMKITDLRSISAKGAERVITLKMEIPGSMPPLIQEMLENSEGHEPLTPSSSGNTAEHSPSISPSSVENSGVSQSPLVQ
Chain of human Retinoic Acid Receptor gamma (RARg), RARG (gene 5916) (P13631 whole entry, looked up, the tested form may be a part): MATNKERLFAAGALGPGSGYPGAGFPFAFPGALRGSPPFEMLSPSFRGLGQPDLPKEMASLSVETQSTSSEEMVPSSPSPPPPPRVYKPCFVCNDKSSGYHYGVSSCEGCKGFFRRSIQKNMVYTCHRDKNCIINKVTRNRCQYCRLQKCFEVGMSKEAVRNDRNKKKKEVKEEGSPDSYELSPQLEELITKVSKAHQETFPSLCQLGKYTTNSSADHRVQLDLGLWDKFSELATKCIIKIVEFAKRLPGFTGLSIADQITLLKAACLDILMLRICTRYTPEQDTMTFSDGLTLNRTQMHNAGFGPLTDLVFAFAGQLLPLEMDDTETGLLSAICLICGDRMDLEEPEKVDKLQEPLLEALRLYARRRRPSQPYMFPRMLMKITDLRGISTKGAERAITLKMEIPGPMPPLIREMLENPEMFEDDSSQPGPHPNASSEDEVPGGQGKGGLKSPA
Chain of Peroxisome proliferator-activated receptor gamma (Homo sapiens) (P37231 whole entry, looked up): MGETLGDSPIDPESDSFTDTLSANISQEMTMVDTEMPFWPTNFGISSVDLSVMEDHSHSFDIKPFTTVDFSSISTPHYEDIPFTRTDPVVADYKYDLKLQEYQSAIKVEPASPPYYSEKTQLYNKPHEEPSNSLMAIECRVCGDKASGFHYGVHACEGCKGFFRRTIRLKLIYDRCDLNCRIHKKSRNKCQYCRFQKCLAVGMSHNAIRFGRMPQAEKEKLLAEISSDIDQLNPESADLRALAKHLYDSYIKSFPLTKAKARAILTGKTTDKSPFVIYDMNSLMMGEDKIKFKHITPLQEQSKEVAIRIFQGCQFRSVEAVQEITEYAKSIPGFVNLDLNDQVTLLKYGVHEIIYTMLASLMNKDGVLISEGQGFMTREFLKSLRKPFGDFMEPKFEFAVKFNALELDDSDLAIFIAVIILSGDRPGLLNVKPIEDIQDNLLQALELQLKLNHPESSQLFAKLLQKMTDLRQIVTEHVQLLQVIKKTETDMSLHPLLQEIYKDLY
Chain of human RAR-related Orphan Receptor gamma (RORg), RORC (gene 6097) (P51449 whole entry, looked up, the tested form may be a part): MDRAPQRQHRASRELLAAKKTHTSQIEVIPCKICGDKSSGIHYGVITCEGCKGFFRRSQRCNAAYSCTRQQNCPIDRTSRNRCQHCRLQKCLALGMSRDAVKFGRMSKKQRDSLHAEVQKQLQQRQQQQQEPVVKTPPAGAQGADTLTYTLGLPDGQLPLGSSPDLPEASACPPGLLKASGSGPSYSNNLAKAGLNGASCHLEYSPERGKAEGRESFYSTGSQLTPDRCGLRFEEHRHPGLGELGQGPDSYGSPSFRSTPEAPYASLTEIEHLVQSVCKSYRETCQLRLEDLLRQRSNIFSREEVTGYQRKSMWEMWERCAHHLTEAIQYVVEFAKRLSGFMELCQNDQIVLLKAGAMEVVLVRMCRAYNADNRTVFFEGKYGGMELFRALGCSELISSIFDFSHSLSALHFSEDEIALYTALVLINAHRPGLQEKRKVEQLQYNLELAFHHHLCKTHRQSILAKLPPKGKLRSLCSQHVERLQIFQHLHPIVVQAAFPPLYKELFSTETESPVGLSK
Chain of human Peroxisome Proliferator-activated Receptor delta (PPARd), PPARD (gene 5467) (Q03181 whole entry, looked up, the tested form may be a part): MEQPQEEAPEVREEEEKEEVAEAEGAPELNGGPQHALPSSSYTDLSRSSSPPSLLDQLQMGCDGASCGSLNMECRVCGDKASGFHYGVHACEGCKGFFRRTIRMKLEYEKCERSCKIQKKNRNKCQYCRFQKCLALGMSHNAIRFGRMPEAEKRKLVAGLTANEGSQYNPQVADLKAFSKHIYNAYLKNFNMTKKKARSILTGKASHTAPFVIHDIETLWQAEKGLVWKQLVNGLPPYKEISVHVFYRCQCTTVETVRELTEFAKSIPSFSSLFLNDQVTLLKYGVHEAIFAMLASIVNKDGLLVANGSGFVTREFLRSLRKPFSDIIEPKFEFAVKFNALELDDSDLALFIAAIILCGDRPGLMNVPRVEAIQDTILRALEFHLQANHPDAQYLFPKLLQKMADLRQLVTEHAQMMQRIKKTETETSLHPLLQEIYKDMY
Chain of Retinoic acid receptor RXR-alpha (Homo sapiens) (P19793 whole entry, looked up, the tested form may be a part): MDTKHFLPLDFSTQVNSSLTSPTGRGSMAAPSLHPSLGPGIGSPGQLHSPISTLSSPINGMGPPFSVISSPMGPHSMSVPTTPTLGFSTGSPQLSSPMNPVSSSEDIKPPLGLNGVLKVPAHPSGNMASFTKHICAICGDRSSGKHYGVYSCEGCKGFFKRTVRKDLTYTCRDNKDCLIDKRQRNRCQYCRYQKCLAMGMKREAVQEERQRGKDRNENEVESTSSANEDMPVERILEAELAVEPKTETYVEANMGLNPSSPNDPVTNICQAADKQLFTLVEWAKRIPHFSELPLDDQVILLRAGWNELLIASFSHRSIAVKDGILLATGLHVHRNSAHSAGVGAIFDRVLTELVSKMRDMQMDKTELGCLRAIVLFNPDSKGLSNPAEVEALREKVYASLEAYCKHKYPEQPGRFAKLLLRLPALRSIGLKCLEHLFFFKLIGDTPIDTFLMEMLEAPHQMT
Chain of Nuclear receptor subfamily 1 group I member 2 (Homo sapiens) (O75469 whole entry, looked up, the tested form may be a part): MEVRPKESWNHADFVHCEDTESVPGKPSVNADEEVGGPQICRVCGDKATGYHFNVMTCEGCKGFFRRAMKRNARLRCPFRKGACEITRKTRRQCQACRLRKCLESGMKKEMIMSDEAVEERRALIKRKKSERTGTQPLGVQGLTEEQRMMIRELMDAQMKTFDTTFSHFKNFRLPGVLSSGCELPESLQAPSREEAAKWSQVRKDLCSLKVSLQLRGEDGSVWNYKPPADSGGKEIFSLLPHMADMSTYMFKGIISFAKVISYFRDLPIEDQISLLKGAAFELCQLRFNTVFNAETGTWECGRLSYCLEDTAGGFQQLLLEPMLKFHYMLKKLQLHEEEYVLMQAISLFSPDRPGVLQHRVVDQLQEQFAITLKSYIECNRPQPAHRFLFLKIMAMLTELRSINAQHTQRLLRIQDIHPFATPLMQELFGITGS
Chain of Cellular tumor antigen p53 (Homo sapiens) (P04637 whole entry, looked up): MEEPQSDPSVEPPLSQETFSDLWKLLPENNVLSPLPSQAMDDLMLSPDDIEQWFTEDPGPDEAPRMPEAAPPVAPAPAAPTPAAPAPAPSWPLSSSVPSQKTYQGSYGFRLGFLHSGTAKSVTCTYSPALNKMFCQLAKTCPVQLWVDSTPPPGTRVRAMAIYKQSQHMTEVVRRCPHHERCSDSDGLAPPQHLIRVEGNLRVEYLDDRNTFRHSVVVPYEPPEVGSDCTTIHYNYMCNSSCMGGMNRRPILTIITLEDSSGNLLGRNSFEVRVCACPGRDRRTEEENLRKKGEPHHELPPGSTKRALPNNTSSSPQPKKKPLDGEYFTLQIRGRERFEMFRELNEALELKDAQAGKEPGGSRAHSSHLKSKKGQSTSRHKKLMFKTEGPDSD

CCOC(=O)NCCOc1ccc(Oc2ccccc2)cc1
active: [4] 13.1 µM | [5] 14 µM | [8] 30.4 µM | [15] 20 µM | [16] 19.3 µM
not listed: [19] | [20]
inactive: all other assays above

C[C@]12C[C@H](O)[C@H]3[C@@H](CCC4=CC(=O)CC[C@@]43C)[C@@H]1CC[C@@H]2C(=O)CO
inactive: [1] | [2] | [3] | [4] | [5] | [6] | [7] | [8] | [9] | [10] | [11] | [12] | [13] | [14] | [16] | [17] | [19]
active: [15] 29 µM | [17] 27.7 µM and 11.4 µM

CCN(Cc1c(F)cccc1Cl)c1c([N+](=O)[O-])cc(C(F)(F)F)cc1[N+](=O)[O-]
active: [4] 4.28 µM | [8] 12 µM | [15] 12.9 µM | [17] 3.41 µM
not listed: [11] | [20]
inactive: all other assays above

O=C(c1ccc(O)cc1O)c1ccc(O)cc1O
active: [7] 29.2 µM | [16] 49.1 µM [middle of 4 runs]
inactive: all other assays above

CCC(C)OC(=O)N1CCCCC1CCO (stereo not drawn)
active: [4] 44.4 µM | [17] 9.99 µM
inactive: [1] | [2] | [3] | [4] | [5] | [6] | [7] | [8] | [9] | [10] | [11] | [12] | [13] | [14] | [15] | [16] | [17] | [19] | [20]

C#C[C@]1(O)CC[C@H]2[C@@H]3CCC4=CC(=O)CC[C@@H]4[C@H]3CC[C@@]21CC
inactive: [1] | [2] | [3] | [4] | [5] | [6] | [7] | [8] | [9] | [10] | [11] | [12] | [13] | [16] | [17]
active: [4] 52.1 µM | [15] 16 µM | [17] 9.53 µM

N#CSCSc1nc2ccccc2s1
active: [1] 15.4 µM and 358 nM | [3] 3.07 µM | [4] 2.89 µM | [5] 14.5 µM | [7] 3.33 µM and 5.66 µM | [8] 2.04 µM and 6.26 µM | [9] 6.63 µM and 10.3 µM | [10] 2.64 µM and 9.47 µM | [13] 6.48 µM and 15.4 µM | [15] 824 nM and 2.52 µM | [16] 23.1 µM | [19] 11.9 µM
inactive: [2] | [3] | [4] | [5] | [11] | [12] | [16] | [17] | [18] | [19]

CCOC(=O)C(C)Oc1ccc(Oc2nc3ccc(Cl)cc3o2)cc1 (stereo not drawn)
active: [8] 13 µM
not listed: [11] | [12] | [18] | [19] | [20]
inactive: all other assays above

CCNc1nc(N)nc(Cl)n1
not listed: [16] | [18] | [19] | [20]
inactive: all other assays above

CC(C)(c1ccc(O)cc1)c1ccc(O)cc1
active: [1] 44.2 µM and 37.8 µM | [2] 2.29 µM | [3] 56.9 µM | [6] 86.2 µM and 100 µM and 133 µM | [15] 27.4 µM | [16] 14.2 µM and 18.3 µM and 25.8 µM
inactive: [1] | [2] | [3] | [4] | [5] | [6] | [7] | [8] | [9] | [10] | [11] | [12] | [13] | [14] | [15] | [16] | [17] | [18]

CCCN(CCC)c1c([N+](=O)[O-])cc(C(F)(F)F)c(N)c1[N+](=O)[O-]
inactive: [1] | [2] | [6] | [12] | [14] | [16] | [18] | [19]
active: [3] 50 µM | [4] 5.51 µM | [5] 4.57 µM | [7] 36.5 µM | [8] 31.8 µM | [9] 30.8 µM | [10] 30.3 µM | [13] 36.8 µM | [15] 13.2 µM | [17] 3.98 µM

CC(C)(C)[C@@H](O)[C@@H](Cc1ccc(Cl)cc1)n1cncn1
active: [4] 13.4 µM | [5] 7.98 µM
not listed: [20]
inactive: all other assays above
